A short description of assay [1]: antimalarial activity against Dd2 strain (AID 2302;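 active = growth inhibition above 50% at the single 2 µM test dose, taken to imply half-maximal potency below 2 µM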;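 note: 0% = DMSO untreated growth and 100% = chloroquine plus artemisinin killed control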). Conditions: P. falciparum Dd2 in RBCs, LDH growth readout, 72 h; at 2 µM; stronger effect = higher value.
Assay [2] can be described thus: human hepatoma cell viability loss – ATP luminescence, cytotoxicity control for P. falciparum antimalarial project, primary screen (AID 2303;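 active = inhibition above 50%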;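 note: 0% = DMSO wells and 100% = digitonin-killed cells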). Conditions: HepG2 viability, 24-48 h, at 10 µM, stronger effect = higher value.
In assay [3] the target is L-lactate dehydrogenase (Plasmodium falciparum (isolate CDC / Honduras)) (UniProt Q27743). Nature of the assay: PfLDH activity inhibition – cell lysate, 3D7 strain, counter-screen for P. falciparum growth inhibition project (AID 2304).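 Note: 0% = vehicle and 100% = reference inhibitor.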 The note with it: P. falciparum 3D7 crude extract, LDH APAD/NBT absorbance; at 2 µM; stronger effect = higher value.
Assay [4] can be described thus: inhibition of 3D7 malaria parasite growth – strain 3D7 (AID 2306).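 Note: 0% = DMSO wells and 100% = chloroquine plus artemisinin control wells.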 Conditions: P. falciparum 3D7 erythrocytic growth, LDH absorbance, 72 h; at 2 µM; stronger effect = higher value.
Assay [5] has as its target Calcium-dependent protein kinase 1 (Plasmodium falciparum (isolate 3D7)) (UniProt P62344). Nature of the assay: PfCDPK1 kinase inhibitors, biochemical, TCAMS library (AID 1159585; cut-off not given, nearly all actives have IC50 up to about 0.98 µM;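 note: inhibitors leave more ATP so luminescence rises with inhibition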). Conditions: recombinant PfCDPK1, Kinase-Glo ATP depletion luminescence. For orientation: Kinase-Glo reads ATP consumption through a luciferase reaction.
Assay [6] concerns the target Plasmodium falciparum protein kinase 6 (PK6, PF3D7_1337100) (UniProt Q8IDW1). In words: PfPK6 kinase inhibitors, biochemical, TCAMS library (AID 1159586). Conditions: recombinant PfPK6, Kinase-Glo ATP depletion luminescence.
The target of assay [7] is Protein kinase 7 (PK7), Plasmodium falciparum 3D7 (PF3D7_0213400) (UniProt Q7YTF7). In words: inhibition of Plasmodium PK7 catalytic activity – biochemical, TCAMS antimalarial set, Kinase-Glo luminescence (AID 1159587). The note with it: recombinant PfPK7, Kinase-Glo ATP depletion luminescence.
Assay [8] concerns the target Calcium-dependent protein kinase 4 (Plasmodium falciparum (isolate 3D7)) (UniProt Q8IBS5). Nature of the assay: PfCDPK4 kinase inhibitors, biochemical, TCAMS library (AID 1159588; cut-off not given, nearly all actives have IC50 up to about 0.91 µM). Conditions: recombinant PfCDPK4, Kinase-Glo ATP depletion luminescence.

A number with no mark means an inactive call. For some of these results: Potency and affinity values are given separately. Calls of active or inactive are those of the source. Unless noted, the rule behind the calls is not given here.

As a reminder, the inhibition is the relative decrease from the control value, in per cent.

Chain of Protein kinase 7 (PK7), Plasmodium falciparum 3D7 (PF3D7_0213400) (Q7YTF7 1-343): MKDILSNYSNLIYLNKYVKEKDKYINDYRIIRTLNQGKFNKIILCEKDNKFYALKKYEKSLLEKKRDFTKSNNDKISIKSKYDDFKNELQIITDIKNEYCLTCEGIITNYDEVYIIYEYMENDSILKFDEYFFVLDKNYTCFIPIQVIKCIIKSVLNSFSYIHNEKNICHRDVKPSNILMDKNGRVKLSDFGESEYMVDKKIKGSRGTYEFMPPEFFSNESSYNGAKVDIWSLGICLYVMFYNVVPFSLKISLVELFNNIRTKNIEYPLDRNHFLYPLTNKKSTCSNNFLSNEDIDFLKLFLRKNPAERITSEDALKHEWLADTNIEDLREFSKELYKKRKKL
Chain of Plasmodium falciparum protein kinase 6 (PK6, PF3D7_1337100) (Q8IDW1 1-305): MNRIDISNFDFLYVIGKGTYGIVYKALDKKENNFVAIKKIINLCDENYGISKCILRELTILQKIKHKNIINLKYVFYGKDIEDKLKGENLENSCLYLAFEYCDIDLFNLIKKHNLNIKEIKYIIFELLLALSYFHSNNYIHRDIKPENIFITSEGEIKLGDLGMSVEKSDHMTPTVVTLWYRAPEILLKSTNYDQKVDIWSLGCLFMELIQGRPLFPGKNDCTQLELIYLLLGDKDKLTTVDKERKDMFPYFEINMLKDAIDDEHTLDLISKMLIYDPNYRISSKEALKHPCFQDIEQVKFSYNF
Chain of L-lactate dehydrogenase (Plasmodium falciparum (isolate CDC / Honduras)) (Q27743 whole entry, looked up): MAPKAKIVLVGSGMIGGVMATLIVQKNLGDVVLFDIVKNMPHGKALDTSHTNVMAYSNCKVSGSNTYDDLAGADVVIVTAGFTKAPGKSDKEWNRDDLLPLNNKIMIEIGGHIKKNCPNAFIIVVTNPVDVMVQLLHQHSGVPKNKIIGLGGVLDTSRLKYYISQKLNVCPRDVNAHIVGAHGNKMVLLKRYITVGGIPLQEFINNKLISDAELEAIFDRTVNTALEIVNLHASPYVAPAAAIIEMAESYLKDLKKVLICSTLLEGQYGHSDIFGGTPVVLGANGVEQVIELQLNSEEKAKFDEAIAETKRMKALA
Chain of Calcium-dependent protein kinase 4 (Plasmodium falciparum (isolate 3D7)) (Q8IBS5 whole entry, looked up): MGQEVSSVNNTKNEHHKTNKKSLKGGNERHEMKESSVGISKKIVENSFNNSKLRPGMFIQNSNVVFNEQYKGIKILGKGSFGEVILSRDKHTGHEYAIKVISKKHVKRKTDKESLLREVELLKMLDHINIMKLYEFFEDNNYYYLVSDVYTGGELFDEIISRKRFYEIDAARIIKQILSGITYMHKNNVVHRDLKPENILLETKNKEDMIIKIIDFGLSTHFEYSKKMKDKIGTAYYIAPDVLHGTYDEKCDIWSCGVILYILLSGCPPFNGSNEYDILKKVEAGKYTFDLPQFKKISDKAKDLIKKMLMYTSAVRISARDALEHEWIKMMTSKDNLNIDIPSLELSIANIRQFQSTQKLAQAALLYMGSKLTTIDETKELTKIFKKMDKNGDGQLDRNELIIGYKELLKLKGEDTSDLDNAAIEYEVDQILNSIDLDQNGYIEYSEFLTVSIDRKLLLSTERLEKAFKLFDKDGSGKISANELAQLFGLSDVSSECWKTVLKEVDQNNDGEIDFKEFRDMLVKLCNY
Chain of Calcium-dependent protein kinase 1 (Plasmodium falciparum (isolate 3D7)) (P62344 whole entry, looked up): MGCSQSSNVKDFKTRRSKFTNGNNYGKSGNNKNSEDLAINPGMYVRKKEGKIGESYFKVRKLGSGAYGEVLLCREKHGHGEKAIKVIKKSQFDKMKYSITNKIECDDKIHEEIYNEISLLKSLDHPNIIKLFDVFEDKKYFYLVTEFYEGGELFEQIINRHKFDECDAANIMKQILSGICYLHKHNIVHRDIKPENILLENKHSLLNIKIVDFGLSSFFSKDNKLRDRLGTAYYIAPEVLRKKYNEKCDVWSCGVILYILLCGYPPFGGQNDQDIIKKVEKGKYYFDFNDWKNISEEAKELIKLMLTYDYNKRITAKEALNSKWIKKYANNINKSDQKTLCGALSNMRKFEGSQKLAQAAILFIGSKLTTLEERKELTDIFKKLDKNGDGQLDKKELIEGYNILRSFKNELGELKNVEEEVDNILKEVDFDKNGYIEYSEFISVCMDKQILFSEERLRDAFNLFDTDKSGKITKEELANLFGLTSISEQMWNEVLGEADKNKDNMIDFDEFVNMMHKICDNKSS

For the compound `Cc1ccc(NC(=O)NC2CCN(CCCCCNC(=O)/C=C/c3ccc(Cl)c(Cl)c3)CC2)cc1`, the growth inhibition in assay [1] was 19%; in assay [4] it was 102% (active). Also, the inhibition in assay [2] was 41%; in assay [3], -2%. Further, the result in assay [5], in assay [6], in assay [7] and in assay [8] was inactive.

Consider `O=C(N[C@@H](Cc1ccccc1)[C@H](O)CNCCC(F)(F)F)c1cccc(CCC2CC2)c1`, for which the growth inhibition in assay [1] is 13%; in assay [4], 87% (active). In addition, the inhibition is -4% in assay [2] and 5% in assay [3]. Also, the outcome in assay [5], in assay [6], in assay [7] and in assay [8] was inactive.

With `Cc1nc(-c2nc(NCc3ccccn3)ncc2-c2ccsc2)sc1C`, the growth inhibition is 87% (active) in assay [1] and 92% (active) in assay [4]. Moreover, the inhibition in assay [2] is -2%; in assay [3], 4%. For the same compound, the result in assay [5], in assay [6], in assay [7] and in assay [8] was inactive.

Take `CCNc1cc(C(=O)N[C@@H](Cc2ccccc2)[C@H](O)CNC23CCC(CC2)CC3)cc(N2CCCCS2(=O)=O)c1`: the results for the growth inhibition in assay [1] and in assay [4] were 98% (active) and 99% (active), respectively. The inhibition in assay [2] is 10%; in assay [3], 4%. In addition, the outcome in assay [5], in assay [6], in assay [7] and in assay [8] was inactive.

For the compound `CC[C@H](C)CNC(=O)c1ccnc(-c2cccc(CN(C)C3CCN(C)CC3)c2)c1`, the growth inhibition in assay [1] was 33%; in assay [4] it was 100% (active). Besides, the results for the inhibition in assay [2] and in assay [3] were -19% and -1%, respectively. Further, the outcome in assay [5], in assay [6], in assay [7] and in assay [8] was inactive.

On to `COc1ccc(-c2nc(NC(=O)CS(=O)(=O)c3ccc(C)cc3)sc2C)cc1`, for which the results for the growth inhibition in assay [1] and in assay [4] were 94% (active) and 101% (active), respectively. Also, the values for the inhibition in assay [2] and in assay [3] were 56% (active) and 2%, respectively. Further, the result in assay [5], in assay [6], in assay [7] and in assay [8] was inactive.

With `CCCCCCCN1CCC(CC(=O)Nc2ccnc3ccc(OC)cc23)CC1`, the growth inhibition in assay [1] is 52% (active); in assay [4], 97% (active). For the same compound, the inhibition was 15% in assay [2] and -2% in assay [3]. Moreover, the outcome in assay [5], in assay [6], in assay [7] and in assay [8] was inactive.

With `Cc1sc2cc(Cl)cc(Cl)c2c1S(=O)(=O)Nc1ccc2nccc(N3CCNCC3)c2c1`, the growth inhibition in assay [1] is 99% (active); in assay [4], 100% (active). Besides, the inhibition was 24% in assay [2] and -8% in assay [3]. The outcome in assay [5], in assay [6], in assay [7] and in assay [8] was inactive.

Take `Cc1nc(N)nc(N)c1OCc1cccc2ccccc12`: the growth inhibition is 11% in assay [1] and 96% (active) in assay [4]. For the same compound, the inhibition in assay [2] is 63% (active); in assay [3] it was -1%. Moreover, the result in assay [5], in assay [6], in assay [7] and in assay [8] was inactive.

As for `COc1ccc2sc(CNCCCNc3cc(=O)c4ccccc4[nH]3)c(Cl)c2c1`, the figures for the growth inhibition in assay [1] and in assay [4] were 42% and 85% (active), respectively. Further, the inhibition in assay [2] is 1%; in assay [3], -4%. Moreover, the outcome in assay [5], in assay [6], in assay [7] and in assay [8] was inactive.

With `CN1CCC[C@H]1COc1ccc(CN2CC[C@H](NC(=O)c3ccc(Cl)c(Cl)c3)C2)c2ccccc12`, the growth inhibition in assay [1] is 98% (active); in assay [4], 101% (active). Besides, the results for the inhibition in assay [2] and in assay [3] were 47% and -3%, respectively. Also, the outcome in assay [5], in assay [6], in assay [7] and in assay [8] was inactive.

For the compound `COc1ccc(N2C(=O)C3C(C2=O)C2(C)c4ccccc4C3(C)c3ccccc32)c([N+](=O)[O-])c1` (stereo not given), the growth inhibition was 54% (active) in assay [1] and 99% (active) in assay [4]. The values for the inhibition in assay [2] and in assay [3] were 11% and 7%, respectively. Moreover, the result in assay [5], in assay [6], in assay [7] and in assay [8] was inactive.

Regarding `c1ncc(CCNc2nc(Nc3ccc4c(c3)OCO4)nc(NC3CCCC3)n2)[nH]1`, the growth inhibition was -3% in assay [1] and 80% (active) in assay [4]. In addition, the inhibition is -1% in assay [2] and -2% in assay [3]. The result in assay [5], in assay [6], in assay [7] and in assay [8] was inactive.

Regarding `O=C(Nc1ccc2c(c1)OCO2)NC1CCN(c2ccnc(Nc3ccc(F)cc3)n2)C1` (stereo not given), the results for the growth inhibition in assay [1] and in assay [4] were 89% (active) and 100% (active), respectively. In addition, the values for the inhibition in assay [2] and in assay [3] were 5% and 3%, respectively. Besides, the outcome in assay [5], in assay [6], in assay [7] and in assay [8] was inactive.

`O=C(Nc1cccc(-c2cccc(-c3nc4ccccc4[nH]3)c2)c1)Nc1ccc(F)c(F)c1F`: the values for the growth inhibition in assay [1] and in assay [4] were 95% (active) and 98% (active), respectively. For the same compound, the results for the inhibition in assay [2] and in assay [3] were 78% (active) and -1%, respectively. The outcome in assay [5], in assay [6], in assay [7] and in assay [8] was inactive.

As to `O=C(Nc1ccc(-c2ccccc2)cc1)Nc1cccc(Cn2cnc(N3CCCNCC3)cc2=O)c1`, the growth inhibition was 13% in assay [1] and 88% (active) in assay [4]. The inhibition in assay [2] is 8%; in assay [3] it was 4%. For the same compound, the outcome in assay [5], in assay [6], in assay [7] and in assay [8] was inactive.

Regarding `COc1cc(-n2c(CN3CCCC3)nc3cc(-c4ccc(Cl)cc4)sc3c2=O)ccc1OCCN1CCCC1`, the growth inhibition in assay [1] is 90% (active); in assay [4], 94% (active). The inhibition in assay [2] was 66% (active); in assay [3] it was -5%. The result in assay [5], in assay [6], in assay [7] and in assay [8] was inactive.

On to `NC1CCN(c2nc(NCCc3ccc(O)cc3)nc(NCc3ccccc3-c3ccccc3)n2)CC1`, for which the growth inhibition is 32% in assay [1] and 99% (active) in assay [4]. In addition, the inhibition is 14% in assay [2] and 4% in assay [3]. For the same compound, the result in assay [5], in assay [6], in assay [7] and in assay [8] was inactive.

Regarding `O=C(NCCCCN1CCC(c2cccc3ccccc23)CC1)c1ccc(NC(=O)c2ccc(Cl)cc2)cc1`, the growth inhibition in assay [1] is 39%; in assay [4] it was 99% (active). The values for the inhibition in assay [2] and in assay [3] were 20% and 2%, respectively. Further, the result in assay [5], in assay [6], in assay [7] and in assay [8] was inactive.

As for `COc1ccc2ccccc2c1C=NNc1cc(C)nc2cc(C(F)(F)F)ccc12`, the growth inhibition in assay [1] is 4%; in assay [4], 92% (active). The inhibition in assay [2] was 1%; in assay [3], 0%. The result in assay [5], in assay [6], in assay [7] and in assay [8] was inactive.

(Values after PubChem BioAssay.)
